Data reported in the supplement of paper PMC13380429.

Test system: Vero E6 infected with SARS-CoV-2
Test: inhibition of SARS-CoV-2 cytopathic effect; higher = more antiviral protection, active = above 15
Conditions: 48 h

Measured: inhibition of SARS-CoV-2 cytopathic effect

Cc1ccc(C(=O)Cn2c3c(sc2=N)CCCC3)cc1 [pifithrin-alpha]
inactive: 1 nM -1.05% | 8.33 nM -0.83% | 100 nM -1.23% | 833.33 nM -1.09% | 10000 nM -2.47%

Cc1cncc(CN2CCC(=C3c4ccc(Cl)cc4CCc4cccnc43)CC2)c1 [rupatadine]
inactive: 1 nM -0.79% | 8.33 nM -0.26% | 100 nM 2.27% | 833.33 nM 2.5% | 10000 nM -9.2%

CCCCCCc1ccc(O)cc1O [hexylresorcinol]
inactive: 1 nM 1.73% | 8.33 nM 1.1% | 100 nM 2.21% | 833.33 nM 4.02% | 10000 nM 3.14%

Cn1cnc2c(NCc3ccccc3)nc(NCCO)nc21 [olomoucine]
inactive: 1 nM 1.4% | 8.33 nM 1.88% | 100 nM 1.77% | 833.33 nM -0.46% | 10000 nM -0.63%

CCCOc1ccc2[nH]c(NC(=O)OC)nc2c1 [oxibendazole]
inactive: 1 nM -2.12% | 8.33 nM -0.7% | 100 nM -0.63% | 833.33 nM -2.39% | 10000 nM -0.04%

C[C@H]1O[C@@H](Oc2c(-c3cc(O)c(O)c(O)c3)oc3cc(O)cc(O)c3c2=O)[C@@H](O)[C@@H](O)[C@@H]1O [myricitrin]
inactive: 1 nM 0.43% | 8.33 nM -0.53% | 100 nM 0.85% | 833.33 nM -1.02% | 10000 nM -1.34%

O=C(Cc1ccc(Cl)c(Cl)c1)N1CCCC[C@@H]1CN1CCCC1
inactive: 1 nM -0.96% | 8.33 nM 2.64% | 100 nM 1.57% | 833.33 nM -0.63% | 10000 nM -4.8%

Cc1ccc(-c2ncc(Cl)cc2-c2ccc(S(C)(=O)=O)cc2)cn1 [etoricoxib]
inactive: 1 nM 2.49% | 8.33 nM 0.25% | 100 nM -0.65% | 833.33 nM -1.22% | 10000 nM -1.11%

Cc1nnc(C(C)C)n1C1C[C@H]2CC[C@@H](C1)N2CC[C@H](NC(=O)C1CCC(F)(F)CC1)c1ccccc1 (stereo in doubt) [maraviroc]
inactive: 1 nM -2.38% | 8.33 nM -1.45% | 100 nM 1.77% | 833.33 nM -0.21% | 10000 nM 2.92%

CC(C)OC(=O)OCOP(=O)(CO[C@H](C)Cn1cnc2c(N)ncnc21)OCOC(=O)OC(C)C [tenofovir-disoproxil]
inactive: 1 nM 0.65% | 8.33 nM -1.58% | 100 nM 3.17% | 833.33 nM -4% | 10000 nM -9.11%

N=C1N[C@H]2[C@H](CS[C@H]2CCCCC(=O)O)N1 [2-iminobiotin]
inactive: 1 nM -0.5% | 8.33 nM 1.48% | 100 nM -1.14% | 833.33 nM -2.01% | 10000 nM -2.17%

Cc1c(N)nc([C@H](CC(N)=O)NC[C@H](N)C(N)=O)nc1C(=O)N[C@H](C(=O)N[C@H](C)[C@@H](O)[C@H](C)C(=O)N[C@H](C(=O)NCCc1nc(-c2nc(C(=O)NCCC[S+](C)C)cs2)cs1)[C@@H](C)O)[C@@H](OC1OC(CO)C(O)C(O)C1OC1OC(CO)C(O)C(OC(N)=O)C1O)c1cnc[nH]1 (stereo not given in full) [bleomycin]
inactive: 1 nM -3.91% | 8.33 nM -1.18% | 100 nM -1.47% | 833.33 nM -11.3% | 10000 nM -21.5%

CCN(CC)C(=O)/C(C#N)=C/c1cc(O)c(O)c([N+](=O)[O-])c1 [entacapone]
inactive: 1 nM -0.37% | 8.33 nM -1.7% | 100 nM -1.61% | 833.33 nM -2.41% | 10000 nM -0.4%

O=c1c2ccccc2[se]n1-c1ccccc1 [Ebselen]
inactive: 1 nM 2.29% | 8.33 nM 0.73% | 100 nM 0.59% | 833.33 nM 1.45% | 10000 nM 1.28%

COc1cc2c(cc1OC)-c1c/c(=N\c3c(C)cc(C)cc3C)n(C)c(=O)n1CC2 [trequinsin]
inactive: 1 nM 1.9% | 8.33 nM 2.01% | 100 nM -0.55% | 833.33 nM 3.41% | 10000 nM 6.34%

CN1[C@@H]2CC[C@H]1C[C@@H](OC1c3ccccc3CCc3ccccc31)C2 [deptropine]
inactive: 1 nM 0.19% | 8.33 nM 0.38% | 100 nM 1.32% | 833.33 nM -0.87% | 10000 nM 12.7%

Cc1ccc(-c2cn3c4c(sc3n2)CCCC4)cc1 [pifithrin-cyclic]
inactive: 1 nM -1.71% | 8.33 nM -2.91% | 100 nM 1.98% | 833.33 nM 0.25% | 10000 nM 0.74%
